{"source": "PubChem BioAssay (Tox21)", "note": "“And” between values parts separate entries of the source, which are not always exact repeats. Equal entries are not always repeated. Inconclusive results are not listed. A number with no mark means an inactive call. The source made the active and inactive calls. Calls follow the shape of the dose curve; as a rule, active = well fitted inhibition curve with a large enough effect in the repeat runs; inconclusive = weak or mixed curves; inactive = no such curve, though single readings can be large or run the other way. % is scaled to controls: 0 for no effect and ±100 for the full control effect; potency is read from the fitted curve at half-maximal effect."}
{"target": "Cytochrome P450 2D6 (Homo sapiens) (UniProt P10635)", "sequence (P10635 whole entry, looked up)": "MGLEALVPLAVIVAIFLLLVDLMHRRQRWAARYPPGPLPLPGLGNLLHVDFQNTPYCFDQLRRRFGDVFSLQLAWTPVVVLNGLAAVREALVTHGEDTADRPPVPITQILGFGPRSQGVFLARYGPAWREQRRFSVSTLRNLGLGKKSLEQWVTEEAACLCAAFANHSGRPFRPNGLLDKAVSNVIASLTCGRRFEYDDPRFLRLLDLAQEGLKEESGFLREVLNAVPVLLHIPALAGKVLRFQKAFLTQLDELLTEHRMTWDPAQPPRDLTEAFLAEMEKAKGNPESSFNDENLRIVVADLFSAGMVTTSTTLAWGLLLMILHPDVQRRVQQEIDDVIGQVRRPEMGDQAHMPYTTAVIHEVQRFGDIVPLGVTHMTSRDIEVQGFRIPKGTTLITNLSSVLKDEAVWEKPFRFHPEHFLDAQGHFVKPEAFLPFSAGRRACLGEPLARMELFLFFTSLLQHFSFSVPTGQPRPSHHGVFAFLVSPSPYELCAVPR", "test": "Cytochrome P450 Family 2 Subfamily D Member 6 (CYP2D6) small molecule antagonists: luciferase reporter qHTS assay (AID 1671196); also: nearly all actives have a fitted effect of over 50% in size", "conditions": "P450-Glo CYP2D6 enzyme assay, luciferin luminescence, 1 h; series mostly up to 115 µM; activity change, negative = inhibition: at the top concentration", "method_in_brief": "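Chemicals tested for interference with CYP2D6 activity; proluciferin substrate, NADPH regeneration, 1 h at room temperature, luminescent detection.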"}
{"smiles": "OC(c1ccc(Cl)cc1)(c1ccc(Cl)cc1)c1cccnc1", "Potency": "11.2 µM (active)"}
{"smiles": "[CH3][Sn]([CH3])([Cl])[Cl]", "Potency": "inactive"}
{"smiles": "CC(O)(CS(=O)(=O)c1ccc(F)cc1)C(=O)Nc1ccc(C#N)c(C(F)(F)F)c1", "note": "(configuration not stated)", "activity change, negative = inhibition": "-27.2% [at 53 µM]"}
{"smiles": "CCCCCCCCCCOC(=O)c1ccccc1C(=O)OCCCCCCCCCC", "activity change, negative = inhibition": "0.829%"}
{"smiles": "N#Cc1ccc(Cl)cc1", "activity change, negative = inhibition": "-6.73%"}
{"smiles": "CCOP(=S)(OCC)SCn1nnc2ccccc2c1=O", "Potency": "35.6 µM (active)"}
{"smiles": "O=C(CCl)c1ccc(Cl)cc1Cl", "Potency": "39.8 µM (active) and 38.9 µM (active)"}
{"smiles": "Sc1ccccc1Cl", "activity change, negative = inhibition": "-12.5% [at 53 µM]"}
{"smiles": "CC(c1ccc(O)cc1)(c1ccc(O)cc1)c1ccc(O)cc1", "Potency": "71 µM (active)"}
{"smiles": "Cc1ccccc1CCl", "activity change, negative = inhibition": "-21.7%"}
{"smiles": "O=C(Nc1ccccc1)Nc1ccnc(Cl)c1", "Potency": "39.9 µM (active)"}
{"smiles": "O=[N+]([O-])C(Br)(CO)CO", "activity change, negative = inhibition": "1.33%"}
{"smiles": "COc1nn(CSP(=S)(OC)OC)c(=O)s1", "Potency": "31.7 µM (active)"}
{"smiles": "CC(=O)CCC(C)=O", "activity change, negative = inhibition": "-2.49%"}
{"smiles": "COP(=S)(OC)Oc1ccc([N+](=O)[O-])cc1Cl", "activity change, negative = inhibition": "-21.2%"}
{"smiles": "C[C@H]1CNCCc2ccc(Cl)cc21", "Potency": "1.38 µM (active)"}
{"smiles": "O=C(O)C(F)(F)C(F)(F)C(F)(F)C(F)(F)C(F)(F)C(F)(F)C(F)(F)C(F)(F)C(F)(F)C(F)(F)F", "activity change, negative = inhibition": "-1.72%"}
{"smiles": "c1ccc(CN2CCNCC2)cc1", "Potency": "17.2 µM (active)"}
{"smiles": "O=C(Nc1ccccc1)Nc1cnns1", "Potency": "31.7 µM (active)"}
{"smiles": "CO/C=C(/C(=O)OC)c1ccccc1COc1cccc(C(F)(F)F)n1", "Potency": "39.9 µM (active)"}
{"smiles": "CNC(C)Cc1ccccc1OC", "note": "(configuration not stated)", "Potency": "13.8 µM (active)"}
{"smiles": "CC(C)=CCOc1c2occc2cc2ccc(=O)oc12", "Potency": "4.9 µM (active)"}
